± gives the uncertainty stated by the source.

This assay deals with HEK293T-Rex ERSE-FLuc. Briefly: ERSE-FLuc reporter activation, triplicate confirmation, relative to 500 nM thapsigargin (% of thapsigargin); higher = stronger ATF6/ERSE reporter activation. As to conditions: 6.8 µM; 18 h; screen: confirmation. The method, then: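 HEK293T-Rex cells stably expressing the ERSE-firefly luciferase (BiP promoter, ATF6-preferring) or XBP1-splicing Renilla luciferase (IRE1/XBP1s) reporter, 1536-well plates, compound at 6.8 µM for 18 hr at 37 °C; luminescence read […] and expressed as % activation = 100*(compound - median DMSO)/(median 500 nM thapsigargin - median DMSO). Primary screen was single-pass; confirmation screen in triplicate (mean ± SD).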
As for `CCn1c(/C(C#N)=C/c2ccc(OC)cc2)nc2ccccc21`, the ERSE-FLuc reporter activation was found to be 27.2 ± 7.1.
For `Nc1ccc2nc(/C=C/c3ccccc3)[nH]c2c1` the value was 36.7 ± 5.2; for `CCCCCCOc1ccc(/C(C)=N/NC2=NCCN2)cc1[N+](=O)[O-]`, 31.3 ± 2.8.
Next, `Cc1ccc(O)c(-c2cc(-c3ccc(F)cc3)n[nH]2)c1`: 25.5 ± 7.2.
Next, `CCOC(=O)c1sc(NC(=O)c2cccc3ccccc23)nc1C`: 27.3 ± 2.2; `Cc1ccc(O)c(NC(=O)c2cc(-c3cccs3)on2)c1`: 106 ± 4; `Cc1cc(C)nc(Nc2nc(-c3ccc(O)c(O)c3)cs2)n1`: 47.4 ± 6.5.
As to `Cc1cc2nc(/C(C#N)=C/c3ccco3)[nH]c2cc1C`, the ERSE-FLuc reporter activation stood at 34.1 ± 8.6.
For `N#Cc1c(NC(=O)c2cnccn2)sc2c1CCCC2` the value was 40.2 ± 22; for `Nc1ccc(-c2nc3cc(N)c(Cl)cc3[nH]2)cc1`, 32.5 ± 3.7.
Next, `Cc1cc(C)nc(/N=C(\N)Nc2ccc(OCc3ccccc3)cc2)n1`: 53.1 ± 14; `COc1ccc(-c2csc(-c3ccc(O)cc3)n2)cc1`: 29.4 ± 5.
For `CCc1cc2c(=O)c(-c3ccc4c(c3)OCCO4)coc2cc1OC` the value was 34.7 ± 3.1; for `Oc1ccc(-c2csc(-c3cccnc3)n2)cc1O`, 29.3 ± 1.4; for `COc1ccc2[nH]c3c(N4CCCCC4)ncnc3c2c1`, 28.3 ± 2.6.
As to `COc1ccc(/C=C(\C#N)c2nc(-c3ccco3)cs2)cc1O`, the ERSE-FLuc reporter activation worked out at 35.1 ± 3.9.
Next, `COc1ccccc1OCC(=O)Nc1cc(C)ccc1O`: 33.1 ± 6.4.
Next, `COc1ccc(/C=C/c2nc3cc([N+](=O)[O-])ccc3s2)cc1O`: 25.5 ± 3.9; `O=C1N/C(=C\c2ccc(O)cc2)C(O)=C1C=NCc1ccccc1`: 27.6 ± 6.4; `O=C1/C(=C/c2ccc(O)c(O)c2)SC(=S)N1c1ccc(O)cc1`: 30.5 ± 8.2.
Next, `O=C(Nc1ccc(O)cc1)c1c(O)c2c([nH]c1=O)CCCC2`: 29.7 ± 1.1; `N#C/C(=C/c1ccc(O)c(O)c1)c1nc2ccccc2[nH]1`: 29.7 ± 1.1; `O=c1[nH]c(COc2ccccc2)nc2sc3c(c12)CCCC3`: 39 ± 5.3.
For `Oc1ccc(/C=N/Nc2cccc3cccnc23)cc1O`, the ERSE-FLuc reporter activation is 33.1 ± 4.8.
For `CCCCNC(=O)c1cc(-c2cccs2)on1` the value was 65.1 ± 6.3; for `CN(C)c1ccc(C(=NO)c2ccc(N(C)C)cc2)cc1`, 28 ± 6.5; for `COc1cn(-c2ccc(F)cc2)nc1C(=O)Nc1ccccc1SC`, 62.7 ± 4.5.
Next, `COc1cccc(C(=O)Nc2sc3c(c2C#N)CC(C)CC3)c1` (configuration not stated): 28 ± 5.5; `COc1cccc(/C=N\NC(=O)c2n[nH]c3c2CCC3)c1`: 26.1 ± 2.5.
Next, `CCOc1ccc(NC(=O)c2ccc3c(c2)OCO3)c([N+](=O)[O-])c1`: 30.1 ± 1.8.
For `COc1ccccc1/C=C/C(=O)Nc1ccc(Cl)cn1`, the ERSE-FLuc reporter activation was 27.9 ± 6.6.
As to `CC(=O)Oc1cc(N2CCOCC2)c(OC(C)=O)c2c1C(=O)c1ccccc1C2=O`, the ERSE-FLuc reporter activation is 45 ± 8.
For `CCOc1ccc2nc(NC(=O)c3ccn(C)n3)sc2c1` the value was 30 ± 23; for `CCOc1cc(C2C(C(=O)OC3CCCCC3)=C(C)NC3=C2C(=O)CC(c2ccc(OC)cc2)C3)cc(Br)c1O` (configuration not stated), 27.2 ± 9.1; for `COc1ccc(/C=N/c2sc3c(c2C(N)=O)CCCC3)cc1`, 26.4 ± 4.8.
Next, `COc1ccc(/C=C2\SC(=O)NC2=Nc2ccc(C)cc2)c(OC)c1`: 26.8 ± 1.3; `CCOc1ccc(NC(=O)c2cccc(F)c2)c([N+](=O)[O-])c1`: 25.9 ± 2.4.

These data come from the supplement of paper PMC4954754.
